Compounds with a hit are over-represented: about 32% of the library has one in this group of screens.
PostGolgi yeast = growth inhibition of a yeast mutant, post-Golgi transport screen. post-Golgi transport phenotypic cell assay. inhibition, % at 10 µM. actives 0.9% (n = 98,000);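 further: yeast cells grown in 1536-well plates; yeast grown about 18 h at 30C before absorbance read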
CYP2C9 inhib = human CYP2C9 inhibition | P11712 | CYP2C9 Supersomes, luciferin-H conversion, luminescence | inhibition, % at 5 µM | actives 20% (n = 96,000);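 active means blocking of liver enzyme CYP2C9 beyond about 50% at 5 µM, limit read from the data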
Target sequence (P11712 whole entry, looked up): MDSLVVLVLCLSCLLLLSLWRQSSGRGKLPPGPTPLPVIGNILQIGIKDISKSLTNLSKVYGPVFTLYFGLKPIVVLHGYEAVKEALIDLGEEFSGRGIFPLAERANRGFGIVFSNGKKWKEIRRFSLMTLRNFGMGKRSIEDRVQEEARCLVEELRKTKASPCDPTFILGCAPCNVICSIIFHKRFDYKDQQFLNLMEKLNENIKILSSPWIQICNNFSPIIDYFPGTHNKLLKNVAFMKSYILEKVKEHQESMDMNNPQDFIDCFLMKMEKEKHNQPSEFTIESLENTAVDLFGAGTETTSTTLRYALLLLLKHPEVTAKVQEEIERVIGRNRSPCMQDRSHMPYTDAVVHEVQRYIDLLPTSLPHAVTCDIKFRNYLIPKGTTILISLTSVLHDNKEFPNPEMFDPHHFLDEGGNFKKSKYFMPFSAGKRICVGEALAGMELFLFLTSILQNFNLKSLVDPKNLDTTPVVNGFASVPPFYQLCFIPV
CYP2C19 inh = blocks human cytochrome P450 2C19; inhibition, % at 5 µM; actives 21% (n = 96,000); CYP2C19 Supersomes, luciferin-H EGE luminescence, 30 min; AID 778;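 active means CYP2C19 inhibition above a set limit at 5 µM in the primary screen, cut at about 50% in these data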;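 further: plate controls were negative control wells for no effect and 2.5 mM tranylcypromine positive control for full effect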
CYP2C9 act = activators of human CYP2C9. recombinant CYP2C9, luciferin-H conversion, luminescence; hits give high values; factor 1 = untreated enzyme, 0 = blocked. P11712. actives 1.4% (n = 96,000). AID 1024. activation factor at 5 µM;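 active means activation factor of 2 or more for CYP2C9 at a 5 µM dose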;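 further: 0 = sulfaphenazole-blocked wells and 1 = vehicle-only wells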
CYP2C19 act = activators of human cytochrome P450 2C19; recombinant CYP2C19, luciferin-H EGE luminescence; hits give high values; 0 = fully inhibited enzyme, 1 = untreated enzyme; activation factor at 5 µM; P33261; 96,000 tested, under 10 active;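 active means activation factor of at least 2 at 5 µM in the primary screen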;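 further: 0 = wells with 2.5 mM tranylcypromine and 1 = vehicle-only wells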
PostGolgi ctrl = growth of the yeast control strain, post-Golgi counter-screen; AID 738; efflux-deficient yeast background strain, growth absorbance A615, 16 h; inhibition, % at 10 µM; actives 5% (n = 98,000)
The depositor's hits bear a star; . = no result shown. Unless noted, no stated cut-off is given here; in the data, active means inhibition above about 30%; inactive means the rest.

SMILES	PostGolgi yeast	CYP2C9 inhib	CYP2C19 inh	CYP2C9 act	CYP2C19 act	PostGolgi ctrl
CCOC(=O)C1=C(C)Nc2ccccc2N=C1NC(=O)c1cccc(S(=O)(=O)NCc2ccccc2)c1	-5.3	32.6	-6.8	0.7	1.1	9.5
N#Cc1nc(COc2ccc(F)cc2)oc1N1CCCC1	-3.4	28.5	96.1*	0.7	0	4.7
COc1ccc(/C=N/NC(=O)CCc2ccccc2)cc1O	3.2	10.9	0.6	0.9	1	5.8
Cc1cc(C)c2cc(CN(CCO)Cc3nnnn3Cc3ccc(F)cc3)c(=O)[nH]c2c1	10.4	25.4	40.3	0.7	0.6	-0.6
CN(C)S(=O)(=O)Oc1ccsc1C(=O)Nc1cccc(Cl)c1Cl	-9.8	72.1*	84.3*	0.3	0.2	31.8*
COc1cccc(OCCn2cc(C(=O)c3ccco3)c3ccccc32)c1	-3.6	98.4*	86.0*	0	0.1	28.2
Clc1ccc(-c2nnc3cccc(Cl)n23)c(Cl)c1	-4.8	3.8	38.9	1	0.6	9.7
CN(C)c1ncc(S(=O)(=O)c2ccccc2)c(-c2ccccc2Cl)n1	-2.6	31.8	76.4*	0.7	0.2	10.8
CCc1ccc(-n2c(SCc3c(C)noc3C)nnc2-c2ccncc2)cc1	-2.2	57.6*	73.0*	0.4	0.3	5.3
Cc1c(NC(=O)NCc2ccccc2)c(=O)n(-c2ccccc2)n1C	5.7	-8.7	-8.2	1.1	1.1	19.2
CCC(c1nnnn1Cc1ccco1)N(CCc1ccccc1)Cc1cc2cc(C)ccc2[nH]c1=O (configuration not stated)	.	47.6	42.0	0.5	0.6	.
O=C(N1CCN(c2ccccc2F)CC1)C12CC3CC(CC(C3)C1)C2	0.0	24.0	23.7	0.8	0.8	14.3
COC(=O)C1=C(C)NC2=C(C(=O)CCC2)C1c1coc2ccccc2c1=O (configuration not stated)	2.1	9.9	39.1	0.9	0.6	-8.2
O=C(c1cc(-c2ccncc2)nc2ccccc12)N1CCN(c2ccccn2)CC1	11.5	85.1*	38.6	0.1	0.6	8.4
CCCc1cc(=O)[nH]c(SCC(=O)N(CC)Cc2ccccc2)n1	22.2	22.5	12.5	0.8	0.9	-6.8
CCOC(=O)c1[nH]c2ccc(Br)cc2c1NC(=O)CCN1CCN(C(=O)OCC)CC1	0.6	76.1*	48.2	0.2	0.5	-1.8
COc1cc(OC)c(Cl)cc1N	5.9	21.6	24.0	0.8	0.8	-5.7
COc1cc(C#CC#CCN2CCCCC2)ccc1O	-12.6	-75.5	47.5	1.8	0.5	-0.3
CCOC(=O)C1=C(CSc2nc(C)cc(C)c2C#N)OC(N)=C(C#N)C1c1ccccc1 (configuration not stated)	-6.5	81.4*	74.8*	0.2	0.3	15.0
COc1cc(CC(=O)OCC(=O)Nc2ccc(S(=O)(=O)N3CCCC3)cc2)cc(OC)c1OC	-5.3	60.8*	13.7	0.4	0.9	26.4
CCOc1ccc(NC(=O)CCC(=O)OC)cc1	23.7	-69.5	31.4	1.7	0.7	3.5
CC(C)c1[nH]nc2c1C(C(C)C)C(C#N)=C(N)O2 (configuration not stated)	-2.4	-10.7	58.7*	1.1	0.4	5.7
CC(C)CCNC(=O)CCS(=O)(=O)c1cccc2nonc12	-2.2	-33.5	55.1*	1.3	0.4	24.9
Cc1cc(Cl)ccc1Oc1cccc(C(=O)/C(C#N)=C/N(C)C)c1	4.6	23.1	69.5*	0.8	0.3	65.2*
C#CCSc1nnc(-c2c[nH]c3ccccc23)n1C	4.2	-3.7	15.0	1	0.8	9.8
O=C(c1cc(-c2ccc(Cl)cc2)n(-c2ccc(Cl)cc2)n1)N1CCOCC1	8.5	24.3	15.4	0.8	0.8	37.5*
O=C(O)c1ccccc1C(=O)N1CCN(c2cccc(Cl)c2)CC1	-3.3	.	.	.	.	1.6
Cc1ccc(C)c(-n2c(CNc3ccc(F)cc3)nnc2SCC(N)=O)c1	0.2	21.5	2.4	0.8	1	4.5
CC1(C)Cc2c(cnn2-c2ccccc2)C(=O)/C1=N\NC(=O)c1ccccc1N	7.3	-16.6	-13.1	1.2	1.1	0.3
